Screening results from PubChem BioAssay.
A selection: hits, their analogues and other compounds. The true share with any hit is near 11%.
HP1b binding inh: HP1-beta chromodomain-methylated histone interaction inhibition | AlphaScreen HP1-beta / biotin-H3K9me3 peptide binding | Potency, µM (doses to about 114 µM), inactives show at the highest dose activity change, negative = inhibition, hits mostly inhibitors | 0.56% of 390,000 active; note: nearly all actives have a fitted effect of over 70% in size
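Compound inhibition of the preformed complex between 50 nM HP1-beta and 50 nM biotinylated H3K9me3 peptide was read by AlphaScreen. Buffer was PBS pH 7.4 with 0.01% Tween-20. Incubations ran 30 min at room temperature, with 10 ug/mL donor/acceptor beads.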
BAZ2B block: BAZ2B (human) inhibition; Q9UIF8; AlphaScreen BAZ2B-H3K14Ac peptide displacement; Potency, µM (series often up to 114 µM), for the others: at the highest dose activity change, negative = inhibition, usual class: inhibitors; 4.4% of 360,000 active; AID 504333; note: % is set by controls: 0 for no effect and ±100 for the full control effect; nearly all actives have a fitted effect of over 60% in size
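Inhibition is scored as reduced AlphaScreen emission. The BAZ2B/b-H3(5-23)K14Ac complex (50 nM each) in PBS pH 7.4, 0.01% Tween-20 meets compound (up to 110 uM) for 30 min at RT before bead addition.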
L3MBTL1 block: inhibitors of human L3MBTL1; Q9Y468; AlphaScreen L3MBTL1–H3K9me1 peptide binding; Potency, µM (titrated, usually from 57.1 µM), for inactives: top-dose activity, negative = inhibition, hits mostly inhibitors; 0.66% of 230,000 active; note: % is set by controls: 0 for no effect and ±100 for the full control effect; nearly all actives have a fitted effect of over 60% in size
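First, the protein-peptide complex forms for 30 min at room temperature (L3MBTL1 50 nM, biotinylated H3K9me1 peptide 75 nM). Next, compounds are pin-transferred and incubated 30 min. Finally, AlphaScreen beads are added and read after 30 min.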
G9a block: blocks human histone lysine methyltransferase G9a | G9a H3K9 monomethylation, AlphaScreen, 2 h | Potency, µM (doses to about 102 µM), for the others: at the highest dose activity, negative = inhibition, most hits filed as inhibitors | 8.8% of 350,000 active | AID 504332; note: % is set by controls: 0 for no effect and ±100 for the full control effect; nearly all actives have a fitted effect of over 75% in size
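Quantitative HTS format: methyltransferase activity on a biotin-tagged H3K9 peptide is measured by AlphaScreen, using a rabbit anti-monomethyl-H3K9 antibody with streptavidin donor and anti-IgG acceptor beads. Final levels are 20 nM enzyme, 500 nM peptide, 20 uM SAM; 2 h RT.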
JMJD2A Tudor: inhibitors of human JMJD2A Tudor domain. O75164. AlphaScreen JMJD2A-Tudor / H3K4me3 peptide binding. Potency, µM (series often up to 114 µM), without a hit: at the highest dose activity change, negative = inhibition, usual class: inhibitors. 4.4% of 390,000 active; note: % is set by controls: 0 for no effect and ±100 for the full control effect; nearly all actives have a fitted effect of over 50% in size
Active calls of the source: *; ? = inconclusive; . = not tested or not shown; [ ] = another dose, or the depositor's remark. Calls come from the whole dose curve; as a rule, active = well fitted inhibition curve with a large enough effect; inconclusive = small, poorly fitted or top-dose-only effect; inactive = no such curve, though single readings can be large or run the other way. Potency is the fitted concentration of half-maximal effect.

SMILES | HP1b binding inh | BAZ2B block | L3MBTL1 block | G9a block | JMJD2A Tudor
CCOc1ccc(N=CC2=C(O)CC(c3ccco3)CC2=O)cc1 (stereo not given) | 0% | -1% | -5% | 4%[59 µM] | -10%
Cc1cc(Cl)cc(C)c1OCCOCCNCc1ccccc1 | -4% | ? | -1% | . | 22µM*
Cc1cccc(-n2c(=S)[nH]c3sc4c(c3c2=O)CCc2ccccc2-4)c1 | 7.1µM* | ? | . | ? | ?
COc1ccc(-c2oc3ccc(N4CCOCC4)cc3c2/C=C/c2ccc(OC)c(OC)c2)cc1 | 26% | ? | -4% | 50µM* | -31%
COC(=O)c1ccc2c(c1)N(CC(=O)Nc1cccc(Cl)c1C)C(=O)c1ccccc1S2 | 24%[57 µM] | -2% | . | 2%[59 µM] | -5%
O=C(Nc1ccc2c(c1)OCO2)[C@@H]1[C@@H]2C(=O)N(C3CCCCC3)C(=O)[C@@H]2C2c3ccccc3C=CN21 (stereo not given in full) | . | 3% | -9% | 10µM* | .
CCC1CN(C(=O)N2CCC(C(=O)NCCc3ccccc3C)CC2)c2ccccc2O1 (stereo not given) | 11% | 79µM* | . | ? | -24%
COc1cc(-c2csc(CCn3nc(C)cc3C)n2)cc(OC)c1OC | -9% | -35% | . | 32µM* | -25%
CCC(C)(C)c1ccc2c(c1)C(=O)c1ccccc1C2=O | ? | 32µM* | -23% | ? | 32µM*
CCOC(=O)/C=C(\C)Sc1cc(=O)oc2ccccc12 | 107% | 27% | 19% | 14%[59 µM] | -8%[57.1 µM]
CN(C(=O)c1cc2c(=O)oc3ccccc3c2s1)c1ccc(F)cc1 | -1% | 9% | . | ? | -13%
CCOC(=O)C1=NNC(C(=O)c2ccc(Cl)cc2)C1c1ccc(OC)cc1 (stereo not given) | 14% | -37% | -9% | ? | -16%
C/C(=N/NS(=O)(=O)c1cc(C)ccc1C)c1ccncc1 | 53% | -14% | . | 40µM* | -17%
Cc1ccc(C(C)C)cc2c(C)ccc1-2 | 22µM* | . | . | 13µM* | 28µM*
O=Cc1cc([N+](=O)[O-])ccc1N1CCN(Cc2ccc3c(c2)OCO3)CC1 | 7% | ? | . | 45µM* | ?
CCOc1cc(/C=C2\C(=O)N(Cc3ccc(C)cc3)C(C)=C2C(=O)OC)ccc1O | -96% | ? | -15% | 8.9µM* | 25µM*
O=C(CCl)N1N=C(c2cccs2)CC1c1ccco1 (stereo not given) | 4% | -16% | -8% | ? | -25%
CC(=O)N1N=C(c2c(-c3ccccc3)c3cc(Br)ccc3[nH]c2=O)CC1c1ccco1 (stereo not given) | 40% | -19% | -8% | 50µM* | -28%
CSc1oc(-c2ccco2)nc1S(=O)(=O)c1ccccc1 | 16% | -5% | -16% | 32µM* | -30%
COc1ccc(N2CC(C)Cn3c2nc2c3c(=O)n(Cc3ccccc3)c(=O)n2C)c(OC)c1 (stereo not given) | -25% | ? | . | 6.3µM* | ?
CC(Sc1ccccc1)C(=O)Nc1ccc(N2CCOCC2)cc1 (stereo not given) | 3% | 2% | . | -15% | -16%
O=C(Nc1cc(S(=O)(=O)Nc2ccccc2F)ccc1Cl)c1ccc(F)cc1F | 14%[57 µM] | . | 10% | . | -15%
COc1ccc(N(CC(C)C)S(=O)(=O)c2nnc(NC(=O)c3cccs3)s2)cc1 | 80% | 30% | . | 2%[59 µM] | 31%
COC(=O)CSc1nc(N)c(C#N)c(-c2ccc(O)cc2)c1C#N | 42% | -6% | -7% | -2% | -16%
CC(C)(C)OC(=O)N1CCCC(C(=O)Nc2ccc(C(=O)NCCc3ccccc3)cc2)C1 (stereo not given) | 39% | . | . | . | -12%
SMILES | HP1b binding inh | BAZ2B block | L3MBTL1 block | G9a block | JMJD2A Tudor
CCC(C)(C)n1nnnc1C(c1ccccn1)N1CCN(c2cccc(OC)c2)CC1 (stereo not given) | 17% | -4% | -7% | 20µM* | -33%
COc1ccc(-c2nc3ccccc3o2)cc1NC(=O)c1ccc(N2CCC(C)CC2)c([N+](=O)[O-])c1 | 2% | -24% | . | -30%[59 µM] | -29%
O=C(CSc1ccccc1)Nc1ccc2c(c1)OCO2 | 13% | 0% | . | 3% | 1%
Cc1ccc(NC(=O)CCC(=O)c2cccs2)c(O)c1 | 23% | -15% | . | 50%[12.7 µM] | -15%
COCC1CCN(Cc2c(C(=O)N3CCc4ccccc4C3)nc3ccc(Cl)cn23)C1 (stereo not given) | 25% | -34% | . | 40µM* | -27%
COC(=O)C1=C(C)OC(N)=C(C#N)C1c1cc2cc(C)ccc2nc1Cl (stereo not given) | 39% | -33% | 4% | 40µM* | -4%
CCc1ccccc1NC(=O)Cn1nnc(-c2nc(-c3ccncc3)no2)c1N | 31% | -13% | . | 7.1µM* | -1%
C[C@H](CO)N1C[C@H](C)[C@@H](CN(C)C(=O)Nc2ccccc2)Oc2ccc(NC(=O)Nc3ccccc3)cc2C1=O | 31% | . | 6% | . | -11%
COc1ccc(NC(=O)Cn2c(=O)n(Cc3ccccc3)c(=O)c3oc4ccccc4c32)cc1Cl | 12% | -15% | . | 1%[59 µM] | -14%
Cn1c(=O)c(-c2ccc(Cl)cc2)nc2cnc(OCc3ccccc3)nc21 | . | . | . | 8%[0.501 µM] | .
O=C(O)c1ccc(NC2=C(Cl)C(=O)c3ccccc3C2=O)cc1 | -14% | 50µM* | ? | ? | ?
CCN(CC(=O)Nc1ccccc1OC)Cc1csc(CC(=O)Nc2ccc(C)cc2)n1 | 7%[57 µM] | . | -10% | . | -32%
COc1ccc(CCNC(=O)c2cc(C)nc3c2c(C)nn3-c2ccc(C)cc2)cc1OC | 47% | 3%[57.1 µM] | . | -2%[59 µM] | 7%
COCCn1c(Cc2cccn2C)nnc1SCC(=O)NCc1ccc2c(c1)OCO2 | 6% | -11% | . | ? | -20%
COCCNC(=S)N=Nc1c(O)[nH]c2ccc([N+](=O)[O-])cc12 | 14% | -4% | -12% | . | 25µM*
Cn1cc(CC(=O)NCCCN2CCCC2)c2ccccc21 | 33% | -29% | . | 56µM* | -33%
O=c1[nH]c(-c2ccccn2)nc2ccccc12 | 40% | 45µM* | ? | 19% | 56µM*
COc1ccc(NC(=O)/C(C#N)=C\c2ccc(Br)o2)cc1 | -33% | ? | . | . | 56µM*
O=C(Cc1ccc(-c2ccccc2)cc1)NCCS(=O)(=O)N1CCN(c2ccccc2F)CC1 | 26%[57 µM] | 5% | . | 15%[59 µM] | 3%
S=c1nc(-c2cccc(Cl)c2)[nH][nH]1 | 12% | -20% | . | 1.6µM* | 2.5µM*
CCC(=O)N1CCc2cc(S(=O)(=O)NC(CC(C)C)C(=O)Nc3cc(C)ccc3OC)ccc21 (stereo not given) | 27% | . | . | -2%[59 µM] | -13%
COC1=C(Nc2ccc(C)cc2)C(=O)c2ccccc2C1=O | 16µM* | 7.9µM* | 16µM* | 8.9µM* | 10µM*
Cc1ccc(S(=O)(=O)Nc2ccc(O)c3ccccc23)c(C)c1 | 50µM* | 45µM* | . | 22µM* | 45µM*
